These results are taken from ChEMBL document CHEMBL4808148, “HDAC6 screening dataset using tau-based substrate in an enzymatic assay yields selective inhibitors and activators” (2021).

The campaign covered roughly 5,600 compounds. About 390 (7%) showed an effect of 50% or more. This is one part of a sample in which strong results are shown more often than they occur.

Test [1] deals with T1, Protein deacetylase HDAC6 (Homo sapiens) (UniProt Q9UBN7).
T1 sequence (whole entry): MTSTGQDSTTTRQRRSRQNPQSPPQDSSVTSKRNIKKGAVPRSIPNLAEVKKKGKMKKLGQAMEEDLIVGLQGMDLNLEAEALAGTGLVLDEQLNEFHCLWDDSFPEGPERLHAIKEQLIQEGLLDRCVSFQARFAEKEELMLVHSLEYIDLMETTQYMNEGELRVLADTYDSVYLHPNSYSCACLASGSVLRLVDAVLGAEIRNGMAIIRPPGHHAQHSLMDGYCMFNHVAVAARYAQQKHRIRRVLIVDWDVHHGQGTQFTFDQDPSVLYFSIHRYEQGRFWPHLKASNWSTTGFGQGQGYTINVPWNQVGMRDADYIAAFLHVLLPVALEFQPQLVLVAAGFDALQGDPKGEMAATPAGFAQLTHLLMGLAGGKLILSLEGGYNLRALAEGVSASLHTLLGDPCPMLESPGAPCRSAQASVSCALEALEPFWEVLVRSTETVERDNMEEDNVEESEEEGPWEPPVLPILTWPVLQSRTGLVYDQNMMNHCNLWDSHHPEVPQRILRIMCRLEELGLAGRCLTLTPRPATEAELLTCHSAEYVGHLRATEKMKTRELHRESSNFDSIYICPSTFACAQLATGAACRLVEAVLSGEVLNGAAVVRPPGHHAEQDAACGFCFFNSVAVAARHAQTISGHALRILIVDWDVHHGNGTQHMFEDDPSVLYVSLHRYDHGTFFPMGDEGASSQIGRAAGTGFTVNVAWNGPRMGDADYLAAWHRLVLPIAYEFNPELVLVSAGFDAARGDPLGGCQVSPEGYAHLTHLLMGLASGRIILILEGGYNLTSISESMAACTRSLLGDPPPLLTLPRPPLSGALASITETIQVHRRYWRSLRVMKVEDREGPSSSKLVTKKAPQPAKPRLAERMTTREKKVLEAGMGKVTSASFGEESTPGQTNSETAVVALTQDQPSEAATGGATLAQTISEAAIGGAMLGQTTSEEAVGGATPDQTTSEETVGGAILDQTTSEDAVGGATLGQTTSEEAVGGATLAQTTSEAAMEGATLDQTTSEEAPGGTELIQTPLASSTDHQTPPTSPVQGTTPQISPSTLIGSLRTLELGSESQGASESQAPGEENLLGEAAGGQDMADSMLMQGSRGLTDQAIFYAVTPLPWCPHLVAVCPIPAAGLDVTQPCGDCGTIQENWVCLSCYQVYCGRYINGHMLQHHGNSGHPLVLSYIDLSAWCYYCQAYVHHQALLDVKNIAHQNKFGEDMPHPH
The settings on record: at 10 µM.

In test [2] the target is Protein deacetylase HDAC6 (Homo sapiens) (UniProt Q9UBN7). The settings on record: at 10 µM. This is another data set of the same source.

By inhibition is commonly meant the relative decrease from the control value, in per cent. `COc1cc(C[C@@H]2NCCc3cc(O)c(O)cc32)cc(OC)c1OC`: the inhibition in test [1] was determined as 3.77%.
The same measure, in the same setting: the result for `N#Cc1cc(F)cc(-c2nc(-c3ccc(F)cn3)no2)c1` reads 83.6%.
In the case of `Cn1cc(C(=O)OCC2CCN(CCNS(C)(=O)=O)CC2)c2ccccc21`, in test [1], the inhibition was -8.82%.
Consider `Nn1cnc2cc3ccccc3cc2c1=O`, for which, in test [1], the inhibition is 17.4%.
On the same count and under the same terms, for `C/C=C\C1=C(C(=O)O)N2C(=O)C(NC(=O)C(N)c3ccc(O)cc3)C2SC1` (stereo unspecified) the value was -7.76%.
Same read-out and setting: the result for `COc1ccc(Cl)c(Nc2ncnc3cc(OCC4CCN(C)CC4)c(OC)cc23)c1` reads 6.69%; that for `COc1cc(N)cn[n+]1-c1ccccc1`, 15.3%.
Same read-out and setting: for `CCCOc1ccc2[nH]c(NC(=O)OC)nc2c1` the value was 31.6%; for `CCCCCCCCCCCCCCCC(=O)NCCO`, 7.03%.
Take `Nc1nc(NC[C@H]2CC[C@H](CNS(=O)(=O)c3cccc4ccccc34)CC2)nc2ccccc12`: in test [1], the inhibition amounted to 9.28%.
On the same count and under the same terms, for `Cc1nc2ccc(NC(=O)Nc3ccnc4cccnc34)cc2o1` the value was 76%; for `Cc1nn(C)c2c1C(c1ccc(C(F)(F)F)cc1)C(C#N)=C(N)O2` (stereo unspecified), 27.3%; for `COc1c2occc2c(OC)c2c(=O)cc(C)oc12`, -5.99%.
Still for that read-out and setting: for `O=S(=O)(O)c1cc(O)ccc1O` the value was -4.71%; for `CCC(=O)NC1Cc2ccccc2C(c2ccccc2)C1` (stereo unspecified), 0.79%.
For the compound EUK 134, CHEMBL5308416, the inhibition in test [2] is 33.1%.
As to `Cn1c([N+](=O)[O-])cnc1COC(N)=O`, in test [1], the inhibition was 2.87%.
Still for that read-out and setting: for `Cc1ccc(S(N)(=O)=O)cc1` the value was -0.54%; for `O=C(O)C1CN(Cc2ccc(-c3nc4cc(Cc5ccccc5F)ccc4s3)c(F)c2)C1`, 12.2%.
Same read-out and setting: the result for `Cc1c(-c2ccc(O)cc2)n(Cc2ccc(OCCN3CCCCCC3)cc2)c2ccc(O)cc12` reads 86.2%; that for `CN1c2ccccc2C(=O)N2CCc3c([nH]c4ccccc34)C21` (stereo unspecified), 36.3%; that for `NCCNS(=O)(=O)c1ccc(Cl)c2ccncc12`, 8.69%.
The same measure, in the same setting: the result for `CN1CCN(c2ccc3nc(-c4c(N)c5c(F)cccc5[nH]c4=O)[nH]c3c2)CC1` reads 86.8%; that for `Cc1ccc(NC(=O)c2ccc(CN3CCN(C)CC3)cc2)cc1Nc1nccc(-c2cccnc2)n1`, 36.3%; that for `CCCCCCCCNC(=O)/C(C#N)=C/c1cn(CCCN(C)C)c2ccccc12`, 7.03%.
Regarding `CCOC(=O)C1=CCCC[C@H]1S(=O)(=O)Nc1ccc(F)cc1Cl`, the inhibition in test [1] is -6.94%.
Same read-out and setting: for `COC1=C(OC)C(=O)C(C/C=C(\C)CC/C=C(\C)CC/C=C(\C)CC/C=C(\C)CC/C=C(\C)CC/C=C(\C)CC/C=C(\C)CC/C=C(\C)CC/C=C(\C)CCC=C(C)C)=C(C)C1=O` the value was 4.15%.
On the same count and under the same terms, for `Cc1cc(C)cc(NC(=O)Nc2ccc(OS(N)(=O)=O)cc2)c1` the value was 44.5%; for `CNCC(=O)O`, 15.9%.
On to `CC(C)C[C@H](NC(=O)N1CCCCCC1)C(=O)N[C@H](Cc1cn(C)c2ccccc12)C(=O)N[C@H](Cc1ccccn1)C(=O)O`, for which, in test [1], the inhibition came out at -8.82%.
Still for that read-out and setting: for `C[C@@H]1CN(CC(=O)Nc2ccc3c(c2)Cc2cccc(-c4cc(=O)cc(N5CCOCC5)o4)c2S3)C[C@H](C)O1` the value was 61%; for `Cn1c(=O)c2c(ncn2CC(=O)Nc2ccc(-c3ccccc3)nn2)n(C)c1=O`, 41.8%.
On the same count and under the same terms, for `c1ccc(COCCCc2c[nH]cn2)cc1` the value was 20.5%.
Regarding `COc1ccc(S(=O)(=O)N2c3ccc(Cl)cc3[C@](O)(c3ccccc3Cl)[C@@H]2C(=O)N2CCC[C@H]2C(N)=O)cc1OC`, in test [1], the inhibition was -7.22%.
`COc1ccc2cc1Oc1ccc(cc1)C[C@H]1c3c(cc4c(c3Oc3cc5c(cc3OC)CCN(C)[C@@H]5C2)OCO4)CCN1C`: in test [1], the inhibition stood at -6.05%.
Take `CCNCCCNCCCCNCCCNCC`: the inhibition in test [1] was 4.88%.
Still for that read-out and setting: the result for `CC(C)=CCC/C(C)=C/CC/C(C)=C/CC[C@]1(C)CCc2cc(O)cc(C)c2O1` reads -4.35%; that for `O=C(c1ccc(C(=O)N2CCC(N3CCCC3)CC2)c(Nc2ccccc2)c1)N1CCC(N2CCCC2)CC1`, 28.5%; that for `Clc1ccc2c(NCCNc3ccnc4cc(Cl)ccc34)ccnc2c1`, 14.9%.
On to `CC1(c2ccccc2)OC(C(=O)O)=CC1=O` (stereo unspecified), for which the inhibition in test [1] amounted to -2.75%.
Consider `COc1cccc([C@H](O)C2CCN(CCc3ccc(F)cc3)CC2)c1OC`, for which, in test [1], the inhibition is -1.53%.
`O=C(/C=C/c1ccc(O)c(O)c1)c1ccc(O)cc1O`: in test [1], the inhibition worked out at 97.5%.
In the case of `CC(C)(C)NC(=O)[C@@H]1CN(Cc2cccnc2)CCN1C[C@@H](O)C[C@@H](Cc1ccccc1)C(=O)N[C@H]1c2ccccc2C[C@H]1O`, the inhibition in test [1] is 1.38%.
Turning to `CCCCOc1ccc(C(=O)Nc2ccc(F)cc2F)cc1`, the inhibition in test [1] came out at 69.8%.
The same measure, in the same setting: for `CC(=O)Nc1cccc(O)c1` the value was 34.1%; for `C=C1/C(=C\C=C2/CCC[C@]3(C)[C@@H]([C@H](C)/C=C/[C@@H](O)C4CC4)CC[C@@H]23)C[C@@H](O)C[C@@H]1O`, 1.78%.
For `O=C(/C=C/c1ccc(O)c(O)c1)OCCc1ccccc1`, in test [1], the inhibition turned out to be 80.7%.
Same read-out and setting: for `O=C(O)c1ccccc1` the value was -0.18%; for `O=C(O)c1c2ccccc2cc2ccccc12`, 22.9%; for `Cc1cc(-c2ccc(CC(=O)Nc3ccc(-c4cccnc4)cc3)cc2)ccn1`, 37.6%.
With `CN(N=O)C(=O)N[C@@H](C=O)[C@@H](O)[C@H](O)[C@H](O)CO`, the inhibition in test [1] stood at -1.89%.
